Results from the supplement of paper PMC8975748.
Structures can show the parent of a compound that is named as a salt.

test system: Saccharomyces cerevisiae BY4741 SeMeCo community; experiment: z-score of subpopulation abundance vs DMSO median, subpopulation auxotrophic for M; higher = larger share of this subpopulation than in DMSO controls; details: 10 µM; 24 h; SM minimal medium; subpopulation (auxotrophy): M
Summary of the method: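 Scoring was based on each subpopulation's abundance, expressed as a z-score against the vehicle-well median. A Saccharomyces cerevisiae BY4741 community with four plasmids, each restoring one auxotrophy and encoding a distinct fluorescent protein, was pre-grown overnight to OD600 1.0, diluted to 0.3, and added at 70 µl to 384-well plates acoustically predosed with library drugs (10 µM final). It then grew 24 h in minimal SM medium before paraformaldehyde fixation and automated confocal microscopy, with single-auxotroph fluorescent strains setting thresholds and autofluorescence correction.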

For `CC(C)NC(=N)NC(=N)Nc1ccc(Cl)cc1` [Proguanil], which “z-score of subpopulation abundance” value is on record?
The value was 0.65.

Which “z-score of subpopulation abundance” value does the source give for `Nc1nc(O)c2ncn(CCC(CO)CO)c2n1` [Penciclovir] here?
The value was -0.61.

`C=CC(C)(O)CCC=C(C)C` (configuration not stated) [Linalool] was tested. Which “z-score of subpopulation abundance” value did it give?
Its value is 0.32.

With `O=C(N[C@H](CO)[C@H](O)c1ccc([N+](=O)[O-])cc1)C(Cl)Cl` [Chloramphenicol] as the compound, how does the “z-score of subpopulation abundance” value read?
Its value is 0.86.

How did the “z-score of subpopulation abundance” value turn out when `CCCN1CCCC[C@H]1C(=O)Nc1c(C)cccc1C` [Ropivacaine] was run?
The value was 0.5.

How did the “z-score of subpopulation abundance” value turn out when `Cc1onc(-c2ccccc2)c1-c1ccc(S(N)(=O)=O)cc1` [Valdecoxib] was run?
Its value is -0.21.

`CN1[C@@H]2CC[C@H]1C[C@@H](OC(=O)c1c[nH]c3ccccc13)C2` [Tropisetron] was tested. Which “z-score of subpopulation abundance” value did it give?
Its value is 1.72.

How did the “z-score of subpopulation abundance” value turn out when `CC[C@H]1OC(=O)[C@H](C)[C@@H](O[C@H]2C[C@@](C)(OC)[C@@H](O)[C@H](C)O2)[C@H](C)[C@@H](O[C@@H]2O[C@H](C)C[C@H](N(C)C)[C@H]2O)[C@](C)(O)C[C@@H](C)/C(=N\OCOCCOC)[C@H](C)[C@@H](O)[C@]1(C)O` [Roxithromycin] was run?
The value was 0.34.

`COc1ccccc1N1CCN(CCCNc2cc(=O)n(C)c(=O)n2C)CC1` [Urapidil HCl] was tested. Which “z-score of subpopulation abundance” value did it give?
The value was -0.32.

`O=C(O)c1cc(-c2ccc(F)cc2F)ccc1O` [Diflunisal] was tested. Which “z-score of subpopulation abundance” value did it give?
The value was -2.15.

`C=C[C@H]1CN2CC[C@H]1C[C@H]2[C@H](O)c1ccnc2ccc(OC)cc12` [Quinine HCl Dihydrate] was tested. Which “z-score of subpopulation abundance” value did it give?
The value was 0.59.

Which “z-score of subpopulation abundance” value does the source give for `Cc1nc(=O)c2cc(CN(C)c3ccc(C(=O)N[C@@H](CCC(=O)O)C(=O)O)s3)ccc2[nH]1` [Raltitrexed] here?
Its value is 0.3.
